The source of these data is PubChem BioAssay (Tox21).

Experiment [1] is described as follows: qHTS assay to identify small molecule antagonists of the estrogen related receptor (ERR) signaling pathway from Tox21 library - cell viability counter screen (AID 1224834). Also: nearly all actives have a fitted effect of over 30% in size. The method, boiled down:
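Cytotoxicity of test substances is gauged in the same ERR cells used for the antagonist screen, after 17.5 h of compound treatment at 37 C, by CellTiter-Fluor fluorescence measured after 30 min.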

Experiment [2] has as its target Luciferin 4-monooxygenase (Photinus pyralis) (UniProt P08659). Description: qHTS assay to identify small molecule inhibitors of firefly luciferase (AID 1224835). Also: nearly all actives have a fitted effect of over 25% in size. Also: potency is read from the fitted curve at half-maximal effect. The method, boiled down:
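Inhibition of purified Photinus luciferase is measured by luminescence. Substrate levels (D-luciferin, ATP) sit at their KM values. Each compound is tested in a concentration series.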
In general terms: In qHTS, concentration-response curves come from the screen itself.

Experiment [3] is described as follows: qHTS assay to identify small molecule agonists of the constitutive androstane receptor (CAR) signaling pathway - cell viability counter screen (AID 1224836). Also: nearly all actives have a fitted effect of over 45% in size. In outline:
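Cell viability multiplexed with the CAR agonist screen: CellTiter-Fluor fluorescence after 23 hr at 37 C. HepG2-CYP2B6-hCAR cells got compounds at 15 concentrations with PK11195 at 0.75 uM final.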

The nature of experiment [4]: qHTS assay to identify small molecule antagonists of the constitutive androstane receptor (CAR) signaling pathway - cell viability counter screen (AID 1224837). Also: nearly all actives have a fitted effect of over 45% in size. The method, boiled down: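 Multiplexed cytotoxicity read-out for the CAR antagonist screen: double-stable HepG2-CYP2B6-hCAR cells co-treated with 50 nM CITCO (final) and compound over 15 concentrations, incubated 23 hr, then assessed by CellTiter-Fluor fluorescence.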

Experiment [5] has as its target Nuclear receptor subfamily 1 group I member 3 (Homo sapiens) (UniProt Q14994). Description: qHTS assay to identify small molecule antagonists of the constitutive androstane receptor (CAR) signaling pathway (AID 1224838). Also: nearly all actives have a fitted effect of over 40% in size. The method, boiled down: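 Compounds were titrated across 15 concentrations onto HepG2 cells double-stably expressing hCAR and a CYP2B6-2.2kb reporter, together with 50 nM CITCO (final). After 24 h at 37 C, luciferase activity was measured by luminescence.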

The target is the same in experiment [6]. As to the kind of experiment: qHTS assay to identify small molecule agonists of the constitutive androstane receptor (CAR) signaling pathway (AID 1224839). Also: nearly all actives have a fitted effect of over 15% in size. Also: potency is read from the fitted curve at half-maximal effect. The method, boiled down: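 Luminescent ONE-Glo read-out after 24 hr, 37 C exposure of double-stable HepG2-CYP2B6-hCAR reporter cells to a 15-point compound series, in the presence of 0.75 uM PK11195 (final).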

Experiment [7] can be described thus: qHTS assay to identify small molecule antagonists of the estrogen related receptor signaling pathway with the pleiotropic PPARgamma coactivator (PGC) from Tox21 10K library - cell viability counter screen (AID 1224840; active = well fitted cell-killing curve with a large enough effect in the repeat runs, not every such curve was filed as active; also: nearly all actives have a fitted effect of over 40% in size). The method, boiled down: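 Step one, plate 2,000 PGC/ERR cells per well; step two, incubate 6 h at 37 C/5% CO2; step three, pin-transfer compounds; step four, incubate 17.5 h; step five, add CellTiter-Fluor and read fluorescence after 30 min.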

Experiment [8] addresses Thyrotropin receptor (Homo sapiens) (UniProt P16473). Description: qHTS assay to identify small molecule agonists of the thyroid stimulating hormone receptor (TSHR) signaling pathway (AID 1224843; calls by dose curve; also: nearly all actives have a fitted effect of over 45% in size). The method, boiled down:
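HEK293 cells stably bearing the thyrotropin receptor were plated at 800 cells/well and challenged with compound (30 min, RT). Accumulated cAMP was quantified via cAMP-d2 competing for cryptate-tagged antibody.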

A short description of experiment [9]: qHTS assay to identify small molecule agonists of the hypoxia (HIF-1) signaling pathway - cell viability counter screen (AID 1224844; calls by dose curve; also: nearly all actives have a fitted effect of over 50% in size). The method, boiled down: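 Tox21 10K compounds were added to HRE-bla ME-180 cells (0.5% dialyzed FBS) and incubated 17 hrs at 37C; ATP-based CellTiter-Glo luminescence then reported cell viability in the same wells.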
Experiment [10] can be described thus: qHTS assay to identify small molecule agonists of the hypoxia (HIF-1) signaling pathway (AID 1224846; active = well fitted activation curve with a large enough effect in the signal ratio in the repeat runs, not every such curve was filed as active; the % refers to the signal ratio). In outline:
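Steps: seed ME-180 HRE-bla cells (2,000/well, 0.5% dialyzed FBS); incubate 5 hrs at 37C; pin-transfer compounds or DMSO; incubate 17 hrs; add LiveBLAzer B/G substrate CCF4-AM; measure reporter activation by FRET.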

Experiment [11] can be described thus: qHTS assay to identify small molecule agonists of H2AX - cell viability counter screen (AID 1224847; calls by dose curve;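 also: wild-type CHO-K1 cells; top concentration of the series differs between compounds; nearly all actives have a fitted effect of over 30% in size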). In outline: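 Counter-screen for viability: CellTiter-Glo ATP luminescence read after 3 h compound treatment (15-point titration, 0.76% DMSO final) of CHO-K1 cells at 37C, with 30 min room-temperature reagent incubation.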
Experiment [12] can be described thus: qHTS RealTime-Glo MT Cell Viability Assay in HepG2 cells - 24 hour (AID 1224867). Also: nearly all actives have a fitted effect of over 50% in size. In outline: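 Compound treatment began 5 h after plating HepG2 cells (600/well) with NanoLuc luciferase and prosubstrate. Plates stayed at 37 C for 40 h; luminescence was captured at six time points, 0 h through 40 h.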
The nature of experiment [13]: qHTS RealTime-Glo MT Cell Viability Assay in HEK293 cells - 32 hour (AID 1224868). Also: top concentration of the series differs between compounds; nearly all actives have a fitted effect of over 50% in size. The method, boiled down:
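Quantitative high-throughput screen of the Tox21 10K library in HEK293: cells and RealTime-Glo reagents plated together, compound added at 5 h, luminescence monitored through 40 h at 37 C.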

Experiment [14] can be described thus: A CellTox Green Cytotoxicity Assay to monitor cytotoxicity in HEK293 cells - 0 hour (AID 1224869). Also: nearly all actives have a fitted effect of over 50% in size. Also: potency is read from the fitted curve at half-maximal effect. In outline: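 Cytotoxicity was tracked continuously in HEK293 cells by a DNA-binding dye excluded from viable cells. Compounds were transferred in DMSO 5 h after seeding; fluorescence was recorded at intervals up to 40 h.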
Experiment [15] in a line: qHTS RealTime-Glo MT Cell Viability Assay in HepG2 cells - 40 hour (AID 1224870). Also: nearly all actives have a fitted effect of over 50% in size. The method, boiled down: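 Real-time viability: cells seeded at 600 per well together with NanoLuc and cell-permeant prosubstrate, compounds added after 5 h incubation. Luminescence tracked at 0, 8, 16, 24, 32 and 40 h of exposure.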
Experiment [16] can be described thus: qHTS assay to identify small molecule antagonists of the estrogen related receptor signaling pathway with the pleiotropic PPARgamma coactivator (PGC) from Tox21 10K library (AID 1224841; call rule not given here; also: potency is read from the fitted curve at half-maximal effect). The method, boiled down: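 Antagonism in this quantitative HTS is taken from loss of luciferase signal in PGC/ERR cells. Cells (2,000/well) are treated with compounds in DMSO after a 6 h settling period and read by One-Glo luminescence after 18 h.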

Experiment [17] can be described thus: qHTS assay to identify small molecule agonists of the estrogen related receptor signaling pathway with the pleiotropic PPARgamma coactivator (PGC) from Tox21 10K library (AID 1224842). Also: nearly all actives have a fitted effect of over 15% in size. In outline: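 Luminescence from One-Glo (30 min, room temperature) measured after PGC/ERR cells had 18 h at 37 C with pinned compound (23 nL in DMSO). Cells had been seeded at 2,000 per well and pre-incubated 6 h.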

Experiment [18] is described as follows: qHTS assay to identify small molecule agonists of H2AX (AID 1224845; active = well fitted activation curve with a large enough effect in the signal ratio in the repeat runs, not every such curve was filed as active; the % refers to the signal ratio). The method, boiled down: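 Phospho-H2AX Ser139 measured by HTRF (ex 320 nm; em 665 and 620 nm) after 24 hr antibody incubation. Compounds, 15 concentrations, 0.76% DMSO, were applied to CHO-K1 cells for 3hr at 37C before lysis.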
Experiment [19] in a line: qHTS assay to identify small molecule antagonists of the estrogen related receptor (ERR) signaling pathway from Tox21 library (AID 1224848). Also: nearly all actives have a fitted effect of over 50% in size. In outline:
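Reading was by luminescence 30 min after ONE-Glo addition. Before that, ERR cells at 2,000 per well had rested 6 h at 37 C/5% CO2 and then received pin-tooled compounds in DMSO for 18 h at 37 C.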

A short description of experiment [20]: qHTS assay to identify small molecule agonists of the estrogen related receptor (ERR) signaling pathway from Tox21 library (AID 1224849; calls by dose curve; also: nearly all actives have a fitted effect of over 15% in size). Conditions: ERR reporter cell line, ONE-Glo luciferase, 18 h; at 92.4 µM (top of the series) unless noted. The method, boiled down: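 Agonist signal is luciferase luminescence from an ERR reporter cell line treated 18 h at 37 C with DMSO-dissolved compounds, read 30 min after ONE-Glo addition at room temperature.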

A number with no mark means an inactive call. Records with an inconclusive call do not appear. Activity calls are given as the source filed them. Unless noted, calls follow the shape of the dose curve; as a rule, active = well fitted curve in the direction sought with a large enough effect in the repeat runs; inconclusive = weak or mixed curves; inactive = no such curve, though single readings can be large; an effect the other way counts as inactive or inconclusive.
% is scaled to controls: 0 for no effect and ±100 for the full control effect.

Luciferin 4-monooxygenase (Photinus pyralis), sequence (P08659 whole entry, looked up): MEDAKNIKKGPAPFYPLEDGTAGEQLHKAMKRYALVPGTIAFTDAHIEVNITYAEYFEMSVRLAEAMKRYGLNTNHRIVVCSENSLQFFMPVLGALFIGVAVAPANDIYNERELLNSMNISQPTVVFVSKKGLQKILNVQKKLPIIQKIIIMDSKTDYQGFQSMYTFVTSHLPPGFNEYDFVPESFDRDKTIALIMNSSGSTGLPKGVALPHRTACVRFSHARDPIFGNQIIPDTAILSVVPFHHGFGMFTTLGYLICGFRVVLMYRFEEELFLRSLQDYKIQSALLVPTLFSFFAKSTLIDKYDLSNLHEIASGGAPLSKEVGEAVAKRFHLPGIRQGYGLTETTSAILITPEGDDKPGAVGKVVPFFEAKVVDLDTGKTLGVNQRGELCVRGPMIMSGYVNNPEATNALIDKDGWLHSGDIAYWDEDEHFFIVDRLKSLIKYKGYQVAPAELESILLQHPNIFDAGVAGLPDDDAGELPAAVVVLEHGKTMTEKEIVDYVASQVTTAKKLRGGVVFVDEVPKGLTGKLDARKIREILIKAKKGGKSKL
Nuclear receptor subfamily 1 group I member 3 (Homo sapiens), sequence (Q14994 whole entry, looked up): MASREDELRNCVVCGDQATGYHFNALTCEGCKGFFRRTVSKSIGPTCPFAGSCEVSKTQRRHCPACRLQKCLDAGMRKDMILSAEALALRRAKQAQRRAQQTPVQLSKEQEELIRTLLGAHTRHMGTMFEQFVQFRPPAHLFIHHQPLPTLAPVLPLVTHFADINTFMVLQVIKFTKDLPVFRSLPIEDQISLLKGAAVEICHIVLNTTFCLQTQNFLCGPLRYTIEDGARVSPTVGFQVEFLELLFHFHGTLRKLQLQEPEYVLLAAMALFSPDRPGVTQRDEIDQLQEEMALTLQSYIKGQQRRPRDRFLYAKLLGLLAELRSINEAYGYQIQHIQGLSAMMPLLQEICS
Thyrotropin receptor (Homo sapiens), sequence (P16473 whole entry, looked up): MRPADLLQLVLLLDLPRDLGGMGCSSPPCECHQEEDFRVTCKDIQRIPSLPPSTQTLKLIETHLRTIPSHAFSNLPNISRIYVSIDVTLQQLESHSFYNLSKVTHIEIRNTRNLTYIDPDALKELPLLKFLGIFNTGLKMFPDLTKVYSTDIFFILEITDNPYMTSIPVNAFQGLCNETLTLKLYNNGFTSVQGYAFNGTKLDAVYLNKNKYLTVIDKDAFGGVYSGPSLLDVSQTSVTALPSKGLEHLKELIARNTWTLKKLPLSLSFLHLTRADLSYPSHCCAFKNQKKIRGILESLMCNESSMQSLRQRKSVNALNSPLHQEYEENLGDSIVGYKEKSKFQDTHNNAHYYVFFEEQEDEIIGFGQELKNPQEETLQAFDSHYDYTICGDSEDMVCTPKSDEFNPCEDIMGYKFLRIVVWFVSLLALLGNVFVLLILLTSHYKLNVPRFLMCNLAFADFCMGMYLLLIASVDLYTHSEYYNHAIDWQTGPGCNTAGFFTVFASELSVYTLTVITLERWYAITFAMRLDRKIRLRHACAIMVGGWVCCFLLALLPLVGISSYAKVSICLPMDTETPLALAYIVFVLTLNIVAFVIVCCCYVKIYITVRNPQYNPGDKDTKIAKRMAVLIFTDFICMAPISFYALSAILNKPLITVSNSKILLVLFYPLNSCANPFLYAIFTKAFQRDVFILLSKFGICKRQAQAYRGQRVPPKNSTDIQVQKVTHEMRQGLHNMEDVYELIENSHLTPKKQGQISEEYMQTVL

For the molecule `O=C(NC(=O)c1c(F)cccc1F)Nc1cc(Cl)c(OC(F)(F)C(F)F)c(Cl)c1`, the Potency result in experiment [1], in [2], in [3], in experiment [4], in experiment [5] and in experiment [7] was “inactive” in each case. Further, the Potency result in [8], in [9], in experiment [11], in [12], in experiment [13] and in [14] was “inactive” each time. In experiment [15], the Potency entry is “inactive”. In experiment [6], the Potency was 2.17 µM (active). For the same molecule, the molecule was classed as inactive in experiment [10].
For `ClC1=C(Cl)[C@]2(Cl)[C@@H]3[C@@H](Cl)[C@H](Cl)C[C@@H]3[C@@]1(Cl)C2(Cl)Cl`, the Potency entry in experiment [1], in experiment [2], in experiment [3], in experiment [4], in experiment [5] and in [6] was “inactive” in each case. For the same molecule, the Potency result in [7], in experiment [16], in experiment [17], in [9], in experiment [18] and in experiment [11] was “inactive” in each case. Also, the Potency entry in experiment [19], in [12], in experiment [13] and in [15] was “inactive” each time. Moreover, in experiment [10], the outcome was inactive. Also, the activity change, positive = activation in experiment [20] is -5.06%.
Take `CC(=O)c1ccc(-c2ccccc2)cc1`: the Potency entry in [1], in experiment [3], in experiment [4], in experiment [5], in experiment [7] and in experiment [8] was “inactive” each time. The Potency entry in [9], in [11], in experiment [12], in experiment [13], in [14] and in experiment [15] was “inactive” throughout. For the same molecule, the Potency was 31.7 µM (active) in [2] and 48.6 µM (active) in experiment [6]. Moreover, the molecule was classed as inactive in experiment [10].
Regarding `CS(=O)(=O)c1ccc(C(=O)C2C(=O)CCCC2=O)c([N+](=O)[O-])c1`, the Potency result in experiment [1], in experiment [2], in experiment [3], in [4], in experiment [5] and in [6] was “inactive” in each case. Moreover, the Potency result in experiment [7], in experiment [11], in experiment [19], in experiment [12] and in experiment [15] was “inactive” each time. Moreover, the Potency in experiment [16] is 31.2 µM (active); in experiment [14], 44.4 µM (active). Besides, in [10], the result was inactive. Besides, the activity change, positive = activation in experiment [20] is -0.0686%.
As for `Cn1[nH]nnc1=S`, the Potency entry in [1], in experiment [3], in experiment [4], in experiment [5], in experiment [6] and in experiment [7] was “inactive” in each case. Further, the Potency entry in experiment [8], in experiment [9], in [18], in [11], in experiment [12] and in experiment [13] was “inactive” throughout. The Potency result in [14] and in experiment [15] was “inactive” each time. Further, the Potency in experiment [2] was 22.4 µM (active). The outcome in experiment [10] was inactive.
For `O=[N+]([O-])c1cc([N+](=O)[O-])c2ccccc2c1`, the Potency result in [1], in experiment [2], in experiment [3], in experiment [4], in [5] and in [7] was “inactive” throughout. Also, the Potency entry in experiment [17], in [8], in experiment [18], in experiment [13] and in experiment [15] was “inactive” in each case. In addition, in experiment [6], the Potency was 24.3 µM (active). For the same molecule, in experiment [10], the call was inactive. Further, the activity change, positive = activation in [20] was -17.9%.
`CC(C)CCCCCOC(=O)c1ccccc1C(=O)OCCCCCC(C)C`: the Potency result in experiment [1], in experiment [2], in experiment [3], in [4], in [5] and in experiment [6] was “inactive” each time. The Potency result in [7], in experiment [8], in experiment [9], in experiment [18], in experiment [11] and in [12] was “inactive” throughout. Besides, the Potency result in experiment [13] and in [14] was “inactive” each time. Also, the call in experiment [10] was inactive.
